In PubChem BioAssay (EPA / NIEHS):
The source made the active and inactive calls. The calls were made as follows: active = hit-call score of the fitted dose curve at least 0.9, where 1 is the maximum; inactive = score below 0.9.

Assays:
[1] = ATG_GLI_CIS: Attagene CIS-FACTORIAL HepG2 Assay for human Zinc Finger Protein GLI1 (AID 2282945); settings: HepG2, Attagene cis-factorial reporter mRNA, GLI element; actives raise or lower the signal
Outline: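 Bidirectional curve fits relative to DMSO, using reporter mRNA levels from RT-PCR plus capillary electrophoresis. Cells were HepG2 transiently carrying cis-regulated reporter constructs, harvested 24 h after dosing.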

[2] = ATG_ISRE_CIS: Attagene CIS-FACTORIAL HepG2 Assay for human Interferon Regulatory Factor 1 (IRF1) binding to an Interferon-Stimulated Response Element (ISRE) (AID 2282948); settings: HepG2 ISRE cis-reporter (Attagene), mRNA transcription readout; actives raise or lower the signal
Outline: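 Endogenous transcription factor activity read as reporter transcript abundance via RT-PCR and capillary electrophoresis. HepG2 cells transiently transfected, 24 h chemical exposure. Gain or loss fitted against DMSO baseline.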

[3] = ATG_M_32_CIS: Attagene CIS-FACTORIAL HepG2 Assay for M32 Transcription Factor (Internal Marker) (AID 2282949); settings: HepG2 Attagene cis-factorial M32 reporter, mRNA; actives raise or lower the signal;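 also: background control marker of the multiplexed CIS panel rather than a real target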
Outline: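 Using DMSO as baseline, bidirectional curve fits were applied to reporter mRNA signals. These came from transiently transfected HepG2 cells exposed for 24 h, with RNA analysed by RT-PCR, FAM primer extension, HpaI digestion and CE.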

[4] = ATG_M_06_CIS: Attagene CIS-FACTORIAL HepG2 Assay for M06 Transcription Factor (Internal Marker) (AID 2282950); settings: HepG2 Attagene CIS-FACTORIAL M06 internal marker reporter; actives raise or lower the signal
Outline: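 HepG2 liver cells, 24 h exposure. Reporter transcripts from transfected cis-element constructs quantified by RT-PCR/capillary electrophoresis fluorescence. Bidirectional curve fit against DMSO.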

[5] = biological target: Hypoxia-inducible factor 1-alpha (Homo sapiens) (UniProt Q16665); test: ATG_HIF1a_CIS: Attagene CIS-FACTORIAL HepG2 Assay for human Hypoxia Inducible Factor 1 (HIF1A) (AID 2282951); settings: HepG2 Attagene cis-factorial HIF1a reporter transcription; actives raise or lower the signal
Sequence of Hypoxia-inducible factor 1-alpha (Homo sapiens) (Q16665 whole entry, looked up): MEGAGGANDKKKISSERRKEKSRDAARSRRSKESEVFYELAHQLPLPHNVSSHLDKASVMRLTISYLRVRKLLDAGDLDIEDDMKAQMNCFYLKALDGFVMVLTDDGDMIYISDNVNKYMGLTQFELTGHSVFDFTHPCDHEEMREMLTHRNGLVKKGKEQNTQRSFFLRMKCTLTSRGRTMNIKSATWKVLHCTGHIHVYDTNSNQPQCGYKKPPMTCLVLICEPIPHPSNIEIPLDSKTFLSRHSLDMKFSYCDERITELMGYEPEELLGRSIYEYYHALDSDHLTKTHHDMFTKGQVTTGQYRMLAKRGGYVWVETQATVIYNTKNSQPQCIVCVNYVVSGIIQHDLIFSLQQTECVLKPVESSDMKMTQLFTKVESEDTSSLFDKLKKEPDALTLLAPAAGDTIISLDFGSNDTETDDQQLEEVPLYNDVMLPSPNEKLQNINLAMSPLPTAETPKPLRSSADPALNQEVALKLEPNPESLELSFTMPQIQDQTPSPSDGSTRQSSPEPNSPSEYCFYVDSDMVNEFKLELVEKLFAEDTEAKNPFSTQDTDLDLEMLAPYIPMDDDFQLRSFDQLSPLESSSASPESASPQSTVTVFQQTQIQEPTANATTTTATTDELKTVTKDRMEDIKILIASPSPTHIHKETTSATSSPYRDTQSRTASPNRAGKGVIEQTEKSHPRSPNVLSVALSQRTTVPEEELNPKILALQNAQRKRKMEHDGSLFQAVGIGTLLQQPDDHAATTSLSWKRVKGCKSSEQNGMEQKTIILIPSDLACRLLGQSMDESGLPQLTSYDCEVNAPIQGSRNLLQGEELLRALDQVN
Outline: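 Cis-element reporter constructs were transiently transfected into HepG2 cells, which were treated for 24 h; reporter RNA was reverse-transcribed, amplified, labelled and resolved by capillary electrophoresis.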

[6] = biological target: Hepatocyte nuclear factor 6 (Homo sapiens) (UniProt Q9UBC0); test: ATG_HNF6_CIS: Attagene CIS-FACTORIAL HepG2 Assay for human Hepatocyte Nuclear Factor 6 (HNF6) (AID 2282952); settings: HepG2 Attagene cis-factorial HNF6 reporter transcription; actives raise or lower the signal
Sequence of Hepatocyte nuclear factor 6 (Homo sapiens) (Q9UBC0 whole entry, looked up, the tested form may be a part): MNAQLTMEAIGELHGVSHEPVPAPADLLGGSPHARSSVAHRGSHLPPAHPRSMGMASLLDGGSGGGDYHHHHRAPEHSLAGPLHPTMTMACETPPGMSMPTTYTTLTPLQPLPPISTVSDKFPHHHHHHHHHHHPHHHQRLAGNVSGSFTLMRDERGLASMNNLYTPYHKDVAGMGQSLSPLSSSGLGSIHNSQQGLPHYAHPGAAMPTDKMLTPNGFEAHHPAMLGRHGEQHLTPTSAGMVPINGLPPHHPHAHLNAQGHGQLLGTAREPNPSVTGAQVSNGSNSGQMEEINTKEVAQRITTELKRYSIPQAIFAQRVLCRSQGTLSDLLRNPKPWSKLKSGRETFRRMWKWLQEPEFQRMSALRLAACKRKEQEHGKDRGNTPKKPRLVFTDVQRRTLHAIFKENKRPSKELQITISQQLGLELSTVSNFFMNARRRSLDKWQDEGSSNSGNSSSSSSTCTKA
Outline: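 Using cis-element reporters in HepG2 liver cells, the assay tracks endogenous factor-driven transcription 24 h post-dosing. Signal comes from 6-FAM-labelled, HpaI-digested RT-PCR fragments, with gain or loss scored against DMSO.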

[7] = biological target: Heat shock factor protein 1 (Homo sapiens) (UniProt Q00613); test: ATG_HSE_CIS: Attagene CIS-FACTORIAL HepG2 Assay for human Heat Shock Transcription Factor 1 (HSE) (AID 2282953); settings: HepG2 HSE cis-reporter, Attagene RNA transcription; actives raise or lower the signal
Sequence of Heat shock factor protein 1 (Homo sapiens) (Q00613 whole entry, looked up, the tested form may be a part): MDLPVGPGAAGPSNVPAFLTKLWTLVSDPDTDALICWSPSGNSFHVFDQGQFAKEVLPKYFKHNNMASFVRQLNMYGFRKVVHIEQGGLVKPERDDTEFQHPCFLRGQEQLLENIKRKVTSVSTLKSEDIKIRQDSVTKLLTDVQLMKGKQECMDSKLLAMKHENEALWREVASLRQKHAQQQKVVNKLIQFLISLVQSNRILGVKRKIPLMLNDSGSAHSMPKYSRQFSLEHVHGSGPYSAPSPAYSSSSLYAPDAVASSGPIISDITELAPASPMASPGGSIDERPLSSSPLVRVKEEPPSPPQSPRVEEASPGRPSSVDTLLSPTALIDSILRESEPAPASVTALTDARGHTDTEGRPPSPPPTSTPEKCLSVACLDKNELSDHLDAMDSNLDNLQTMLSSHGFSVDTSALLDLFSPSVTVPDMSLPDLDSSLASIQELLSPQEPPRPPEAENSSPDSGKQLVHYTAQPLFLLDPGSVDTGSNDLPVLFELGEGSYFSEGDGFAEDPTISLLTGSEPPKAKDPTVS
Outline: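 Endogenous transcription factor activity captured via cis-promoter reporter units transfected into HepG2; treatment lasted 24 h. Fluorescence intensity of reporter fragments analysed with bidirectional curve fitting, DMSO baseline.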

[8] = ATG_MRE_CIS: Attagene CIS-FACTORIAL HepG2 Assay for human Metal Responsive Element (MRE) (AID 2282954); settings: HepG2 MRE cis-reporter transcription, Attagene multiplex; actives raise or lower the signal
Outline: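 Multiplexed cis-reporter assay in human HepG2 liver cells, 24 h incubation with test chemical. Reporter transcripts measured by RT-PCR and capillary electrophoresis; values from bidirectional curve fitting versus DMSO.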

[9] = biological target: Paired box protein Pax-6 (Homo sapiens) (UniProt P26367); test: ATG_Pax6_CIS: Attagene CIS-FACTORIAL HepG2 Assay for human Paired Box 6 (PAX6) (AID 2282956); settings: HepG2 CIS-FACTORIAL PAX6 reporter transcription, RNA readout; actives raise or lower the signal
Sequence of Paired box protein Pax-6 (Homo sapiens) (P26367 whole entry, looked up): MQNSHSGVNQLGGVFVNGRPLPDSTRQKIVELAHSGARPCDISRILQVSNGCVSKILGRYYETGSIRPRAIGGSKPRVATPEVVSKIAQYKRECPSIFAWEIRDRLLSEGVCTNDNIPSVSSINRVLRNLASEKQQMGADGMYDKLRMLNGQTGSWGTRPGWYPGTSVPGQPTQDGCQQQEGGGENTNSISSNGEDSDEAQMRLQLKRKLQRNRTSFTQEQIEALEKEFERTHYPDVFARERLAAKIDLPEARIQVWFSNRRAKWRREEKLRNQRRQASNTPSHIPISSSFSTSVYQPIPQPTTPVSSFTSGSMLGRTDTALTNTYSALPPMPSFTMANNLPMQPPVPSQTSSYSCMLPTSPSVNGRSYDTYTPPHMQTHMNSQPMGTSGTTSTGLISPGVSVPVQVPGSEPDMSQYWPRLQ
Outline: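 Read-out is reporter transcript level, measured by RT-PCR with fluorescent primer extension and capillary electrophoresis after 24 h dosing of transfected HepG2 cells. Activity in either direction fitted relative to DMSO control.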

[10] = ATG_PXRE_CIS: Attagene CIS-FACTORIAL HepG2 Assay for human Pregnane X Receptor Element (PXRE) (AID 2282957); settings: HepG2 Attagene CIS-FACTORIAL PXRE reporter, mRNA; actives raise or lower the signal
Outline: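 Using HepG2 transfected with multiple reporter transcription units, endogenous factor-driven transcription was scored as reporter mRNA after 24 h exposure.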

[11] = ATG_PPRE_CIS: Attagene CIS-FACTORIAL HepG2 Assay for human Peroxisome Proliferator-activated Response Element (PPRE) (AID 2282958); settings: HepG2 PPRE cis-element reporter, Attagene transcription factor profiling; actives raise or lower the signal
Outline: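 DMSO served as negative control and baseline for bidirectional curve fitting. Signal came from PPRE-regulated reporter mRNA in HepG2 cells, measured 24 h post-dosing by RT-PCR, 6-FAM primer extension and capillary electrophoresis.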

[12] = ATG_RORE_CIS: Attagene CIS-FACTORIAL HepG2 Assay for human RAR-related Orphan Receptor Element (RORE) (AID 2282959); settings: HepG2 Attagene cis-factorial RORE reporter, mRNA; actives raise or lower the signal
Outline: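 Transfect HepG2 with MRTUs; treat 24 h; extract RNA; RT with oligo(dT); PCR with reporter-specific primers; 6-FAM primer extension; HpaI digest 2 h at 37 C; capillary electrophoresis. Fit vs DMSO, bidirectional.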

[13] = ATG_Sox_CIS: Attagene CIS-FACTORIAL HepG2 Assay for human SRY-box transcription factor (SOX) (AID 2282960); settings: HepG2 Attagene cis-factorial SOX reporter, mRNA; actives raise or lower the signal
Outline: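 Fluorescence-labelled cDNA fragments from reporter transcripts, sized by CE, give the signal. Cells: HepG2, transiently transfected with cis-regulated reporter units. Exposure 24 h; DMSO negative control; bidirectional curve fitting.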

[14] = ATG_SREBP_CIS: Attagene CIS-FACTORIAL HepG2 Assay for human Sterol Regulatory Element Binding (SREBP) (AID 2282962); settings: HepG2 Attagene cis-factorial SREBP reporter, mRNA; actives raise or lower the signal
Outline: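 Endogenous SREBP activity read as cis-element-driven reporter transcript in transiently transfected HepG2, 24 h post-dosing; quantified via RT-PCR plus capillary electrophoresis of fluorescent fragments. Gain or loss of signal fitted relative to DMSO baseline.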

[15] = biological target: Signal transducer and activator of transcription 3 (Homo sapiens) (UniProt P40763); test: ATG_STAT3_CIS: Attagene CIS-FACTORIAL HepG2 Assay for human Signal Transducer and Activator of Transcription 3 (STAT3) (AID 2282963); settings: HepG2, Attagene cis-factorial STAT3 reporter transcription; actives raise or lower the signal
Sequence of Signal transducer and activator of transcription 3 (Homo sapiens) (P40763 whole entry, looked up): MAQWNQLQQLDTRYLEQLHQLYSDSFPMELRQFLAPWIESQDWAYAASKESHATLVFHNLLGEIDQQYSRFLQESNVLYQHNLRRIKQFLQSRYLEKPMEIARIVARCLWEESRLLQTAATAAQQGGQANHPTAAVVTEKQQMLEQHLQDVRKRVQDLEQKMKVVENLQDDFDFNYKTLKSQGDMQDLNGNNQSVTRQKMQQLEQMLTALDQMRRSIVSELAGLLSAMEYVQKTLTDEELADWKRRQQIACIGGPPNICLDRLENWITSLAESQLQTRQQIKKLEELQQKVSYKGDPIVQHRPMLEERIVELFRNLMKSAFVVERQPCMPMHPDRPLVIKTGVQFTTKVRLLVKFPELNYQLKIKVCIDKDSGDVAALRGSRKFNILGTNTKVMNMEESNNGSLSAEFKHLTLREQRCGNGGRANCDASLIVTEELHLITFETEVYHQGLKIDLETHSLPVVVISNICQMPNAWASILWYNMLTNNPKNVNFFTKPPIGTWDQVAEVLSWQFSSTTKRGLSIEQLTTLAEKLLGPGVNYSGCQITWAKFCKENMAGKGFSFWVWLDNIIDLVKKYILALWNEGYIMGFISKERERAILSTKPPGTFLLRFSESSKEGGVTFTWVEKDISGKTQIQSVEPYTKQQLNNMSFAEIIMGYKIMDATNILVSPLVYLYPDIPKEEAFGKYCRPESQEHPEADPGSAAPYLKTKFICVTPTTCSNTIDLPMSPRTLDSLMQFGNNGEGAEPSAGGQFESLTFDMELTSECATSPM
Outline: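 Cis-factorial format: endogenous transcription factors in HepG2 drive transfected reporter units. After 24 h treatment, reporter RNA was reverse-transcribed, amplified, FAM-labelled and HpaI-digested before CE analysis; activity scored in both directions against DMSO.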

[16] = ATG_TA_CIS: Attagene CIS-FACTORIAL HepG2 Assay for human TA Basal Promoter (AID 2282964); settings: HepG2 Attagene CIS-factorial TA basal promoter reporter; actives raise or lower the signal
Outline: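 Fluorescence from labelled RT-PCR reporter fragments, separated by capillary electrophoresis, gives the signal. Cells: HepG2 transiently carrying multiple reporter units, 24 h chemical dosing. Gain or loss relative to DMSO.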

[17] = ATG_PBREM_CIS: Attagene CIS-FACTORIAL HepG2 Assay for human Phenobarbital-responsive Enhancer Module (PBREM) (AID 2282955); settings: HepG2 PBREM cis-reporter, Attagene multiplexed transcription; actives raise or lower the signal
Outline: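 Multiplexed cis-reporter readout in human hepatoma HepG2 cells; PBREM-regulated transcript quantified after 24 h exposure by fluorescent RT-PCR fragment analysis. Signal changes up or down fitted relative to DMSO.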

[18] = biological target: Transcription factor Sp1 (Homo sapiens) (UniProt P08047); test: ATG_Sp1_CIS: Attagene CIS-FACTORIAL HepG2 Assay for human Specificity Protein 1 (Sp1) (AID 2282961); settings: HepG2 Sp1 cis-reporter transcription, actives raise or lower the signal
Sequence of Transcription factor Sp1 (Homo sapiens) (P08047 whole entry, looked up): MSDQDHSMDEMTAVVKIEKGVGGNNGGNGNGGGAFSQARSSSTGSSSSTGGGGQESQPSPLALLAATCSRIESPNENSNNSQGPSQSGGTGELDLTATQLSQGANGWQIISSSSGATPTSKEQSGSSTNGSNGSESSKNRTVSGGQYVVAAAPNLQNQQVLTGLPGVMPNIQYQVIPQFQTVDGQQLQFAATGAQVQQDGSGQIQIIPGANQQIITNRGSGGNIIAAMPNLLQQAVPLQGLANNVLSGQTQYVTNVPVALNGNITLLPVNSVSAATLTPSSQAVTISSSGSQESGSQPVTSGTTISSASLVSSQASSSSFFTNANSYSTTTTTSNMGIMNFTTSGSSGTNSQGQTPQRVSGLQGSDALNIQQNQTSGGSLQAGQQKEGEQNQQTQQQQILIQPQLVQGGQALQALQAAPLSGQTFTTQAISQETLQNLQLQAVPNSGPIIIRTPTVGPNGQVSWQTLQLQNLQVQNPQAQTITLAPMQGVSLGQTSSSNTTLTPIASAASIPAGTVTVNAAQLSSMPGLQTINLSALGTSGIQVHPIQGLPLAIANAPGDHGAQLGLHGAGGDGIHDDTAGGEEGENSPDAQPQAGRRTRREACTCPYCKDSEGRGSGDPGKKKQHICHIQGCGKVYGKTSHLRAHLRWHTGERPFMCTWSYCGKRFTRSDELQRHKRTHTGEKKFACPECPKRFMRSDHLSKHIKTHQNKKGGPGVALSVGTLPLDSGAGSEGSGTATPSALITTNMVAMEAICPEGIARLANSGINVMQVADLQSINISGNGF
Outline: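 Chemicals are dosed onto HepG2 cells transfected with multiple cis-promoter reporter constructs, and after 24 h reporter RNA is reverse-transcribed, PCR-amplified and resolved by capillary electrophoresis for fluorescence quantitation; activity is scored up or down against DMSO.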

Measured: AC50

CCCCCCCCCCCCOC(C)=O
not listed: [17] | [18]
inactive: all other assays above

CCCCCCCOC(C)=O
active: [10] 31 µM
not listed: [17] | [18]
inactive: all other assays above

[O-]/[N+](=N\O)c1ccccc1
active: [10] 26.6 µM
not listed: [12] | [16]
inactive: all other assays above

CCOC(=O)CC1(C)OCC(C)O1 (configuration not stated)
not listed: [6]
inactive: all other assays above

NS(=O)(=O)c1cc(C(=O)O)c(NCc2ccco2)cc1Cl
not listed: [6] | [17]
inactive: all other assays above

CCCCCC#CC(=O)OC
active: [10] 20.2 µM
not listed: [12]
inactive: all other assays above

COc1ccc(N)c(C)c1
active: [17] 181 µM | [10] 27.3 µM
not listed: [8] | [11] | [13] | [18]
inactive: all other assays above

CCC(C)COC(=O)CC(C)C (configuration not stated)
not listed: [8]
inactive: all other assays above

CC1=CCC(=C(C)C)CC1
active: [10] 5.48 µM
not listed: [8] | [11] | [12] | [16] | [18]
inactive: all other assays above

C=C(C)C(N)=O
not listed: [6] | [11] | [13] | [16]
inactive: all other assays above

O=C(O)c1ccco1
not listed: [11] | [12] | [17]
inactive: all other assays above

ClCCOCCOCCCl
not listed: [15] | [17]
inactive: all other assays above

COc1ccccc1NC(=O)CC(C)=O
active: [10] 34.2 µM
not listed: [12]
inactive: all other assays above

O=[N+]([O-])c1cc(N(CCO)CCO)ccc1NCCO
not listed: [11] | [13] | [16] | [17]
inactive: all other assays above

CCCCCCCCCCCCOCCOS(=O)(=O)O
active: [10] 14.2 µM
not listed: [8] | [12]
inactive: all other assays above

CCC(C)(C)C1CCC(=O)CC1
active: [10] 5.24 µM
not listed: [12] | [13] | [17]
inactive: all other assays above

C=C(C)CCCC(C)CCO (configuration not stated)
active: [10] 6.72 µM
not listed: [17]
inactive: all other assays above

COc1cc(OC)c2ccc(=O)oc2c1
not listed: [12] | [15]
inactive: all other assays above
